Nrf2 inh = Nrf2 pathway inhibition. A549 ARE-Fluc reporter, luciferase luminescence, 18-24 h. Potency, µM (titrated, usually from 46 µM), actives largely listed as inhibitors. 360,000 tested, 2.1% active; note: nearly all actives have a fitted effect of over 60% in size
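Reporter: ARE-Fluc in A549. Exposure: 18-24 h, 37 °C, 5% CO2, 5% FBS OPTI-MEM. Readouts: fluorescent cytotoxicity (CellTiter-Fluor), then luminescent Nrf2 signal after BugLite.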
A549 tox-1 = A549 cytotoxicity, counter-screen for Nrf2 inhibitors. AID 504648. A549 ARE-Fluc cells, CellTiter-Fluor viability, 18-24 h. 390,000 tested, 0.16% active. Potency, µM (doses to about 46 µM), most hits filed as inhibitors
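A549 ARE_Fluc cells in 5% FBS OPTI-MEM were exposed to compounds in concentration-response for 18-24 h at 37 deg C. Viability was read by CellTiter-Fluor fluorescence (Ex 405/Em 525) after 30 min, before the luciferase read.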
TCR act = activators of T cell receptors; Potency, µM (doses to about 9.22 µM), most hits filed as activators; 330,000 tested, under 10 active; primary human leukocytes, anti-CD3, IL-2 HTRF, 48 h; AID 504894
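Primary human leukocytes incubated 48 hr with anti-CD3 beads plus compound, without co-stimulation. Secreted IL-2 measured by HTRF (europium cryptate/d2 anti-IL-2 pair, 320 nm excitation, 665 nm emission).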
A-T KAP1 phos = potential ataxia-telangiectasia treatment | AID 485349 | F2112 A-T fibroblasts, KAP-1 phosphorylation AlphaLISA; neocarzinostatin DNA damage 30 min before lysis | Potency, µM (titrated, usually from 57.5 µM), hits mostly activators | 320,000 tested, 0.19% active; note: nearly all actives have a fitted effect of over 45% in size
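ATM-like activity read as KAP-1 phosphorylation via AlphaLISA donor/acceptor antibody pairs after lysis and 6 hr at 25C. Cells were ATM-null patient fibroblasts (F2112, hTERT), dosed 60 min, then exposed to the DSB inducer NCS for 30 min.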
CCT chaperon mod = cytosolic chaperonin activity modulation; purified chaperonin ATPase assay, HTRF ADP detection, 30 min; AID 651819; 360,000 tested, 0.3% active; activity change, % (concentration not given with the values), hits read low; in the data active = activity change below about -30%
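Nucleotide hydrolysis assay: TRiC at 20–40 nM final (set by batch activity) with 10 uM ATP, 30 min at 37 °C, in presence of 76 uM compound. Detection by competitive ADP HTRF, 30 min ambient.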
Nrf2 ARE act = activates Nrf2 signaling; AREc32 ARE-luciferase reporter (MCF7-derived line), luminescence, 24 h; 410,000 tested, 0.31% active; Potency, µM (doses to about 46.1 µM), actives largely listed as activators; note: nearly all actives have a fitted effect of over 65% in size
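AREc32 cells carrying an ARE-driven firefly luciferase reporter were seeded at 1000 cells/well in OPTI-MEM with 5% FBS, then exposed to compound for 24 hr at 37 deg C. Luminescence was read with Steady-Glo after 30 min at RT.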
FLuc enzyme inh = counter-screen for Nrf2 inhibitors: firefly luciferase enzyme inhibition; shares compounds with Nrf2 inh; purified firefly luciferase, luminescence inhibition; Potency, µM (doses to about 57.5 µM), actives largely listed as inhibitors; 1,400 tested, 4% active; AID 720522; note: nearly all actives have a fitted effect of over 65% in size
Target sequence (P08659 whole entry, looked up): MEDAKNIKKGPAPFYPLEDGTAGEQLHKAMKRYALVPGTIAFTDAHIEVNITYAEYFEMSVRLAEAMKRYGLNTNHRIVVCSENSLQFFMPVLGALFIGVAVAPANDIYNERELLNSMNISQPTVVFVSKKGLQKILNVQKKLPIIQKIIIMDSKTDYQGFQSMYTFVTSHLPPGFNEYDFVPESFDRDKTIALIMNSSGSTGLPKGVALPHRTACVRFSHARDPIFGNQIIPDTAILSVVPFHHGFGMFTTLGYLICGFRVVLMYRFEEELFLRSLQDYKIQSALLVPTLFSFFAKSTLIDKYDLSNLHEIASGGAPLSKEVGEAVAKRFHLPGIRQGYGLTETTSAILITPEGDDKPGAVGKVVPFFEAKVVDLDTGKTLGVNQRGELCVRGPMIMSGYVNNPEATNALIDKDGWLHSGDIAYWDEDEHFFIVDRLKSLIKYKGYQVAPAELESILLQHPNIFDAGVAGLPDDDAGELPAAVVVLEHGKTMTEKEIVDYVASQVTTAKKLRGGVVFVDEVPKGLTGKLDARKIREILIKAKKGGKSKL
A549 tox-2 = counter-screen for Nrf2 inhibitors: cytotoxicity in A549 ARE cells. A549 ARE-Fluc cells, cytotoxicity counterscreen. Potency, µM (highest dose often 46.1 µM), actives largely listed as inhibitors. 1,400 tested, 2% active. shares compounds with Nrf2 inh;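 note: cells exposed to compounds for 18 to 24 hours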
Nrf2 ARE inh = reduces Nrf2 ARE reporter signal in A549 cells | shares compounds with Nrf2 inh | A549 ARE-firefly luciferase reporter, luminescence | Potency, µM (top dose mostly 46.1 µM), hits mostly inhibitors | 1,400 tested, 74% active | AID 720524; note: nearly all actives have a fitted effect of over 65% in size
Numbers stand for hits; - = inactive; ? = inconclusive; . = no result given; [ ] = remark or other dose. Rows were chosen to be rich in hits. Some 2.6% of all compounds tested hit in one or more screens of this group. Unless noted, calls come from the whole dose curve; as a rule, active = well fitted curve in the direction sought with a large enough effect; inconclusive = small, poorly fitted or top-dose-only effect, or another doubt; inactive = no such curve, though single readings can be large; an effect the other way counts as inactive or inconclusive.

SMILES | Nrf2 inh | A549 tox-1 | TCR act | A-T KAP1 phos | CCT chaperon mod | Nrf2 ARE act | FLuc enzyme inh | A549 tox-2 | Nrf2 ARE inh
O=C1c2ccc(Oc3ccc([N+](=O)[O-])cc3)cc2C(=O)N1CCCO | 4.1µM | - | - | - | - | -[9.22 µM] | - | - | ?
Cc1cc(Cl)c(S(=O)(=O)N2CCN(c3ccc(F)cc3)CC2)cc1OCC(=O)NC1CCCCC1 | 0.291µM | - | - | . | - | - | - | - | 0.731µM
O=C(CSc1nc2ccccc2c(=O)n1CCCN1CCOCC1)Nc1ccc(F)c(Cl)c1 | - | - | - | - | - | - | . | . | .
Cc1ccc(C(C)(C)C)cc1S(=O)(=O)N1CCC(C(=O)N2CCN(c3ccc(O)cc3)CC2)CC1 | 9.2µM | - | - | - | - | - | ? | - | .
O=C(CCN=C1NS(=O)(=O)c2ccccc21)NCc1ccccc1F | - | - | - | - | - | - | . | . | .
O=C(Nc1cccc(C(F)(F)F)c1)Nc1ccc2snnc2c1 | 21µM | ? | . | . | . | - | . | . | .
CC1=C(C(=O)OC2CCCCC2)C(c2cccnc2)n2nnnc2N1 (stereo not given) | 8.2µM | - | - | - | - | - | - | - | ?
COc1cc(OC)cc(-c2cc3nc(C)c(CCC(=O)Nc4ccc(F)c(Cl)c4)c(C)n3n2)c1 | 2.1µM | - | . | . | . | - | ? | - | 5.8µM
O=C(CCC1N=C2c3ccccc3N=C(SCC(=O)NCC3CCCO3)N2C1=O)NCc1ccc(F)cc1 (stereo not given) | - | - | - | - | -46 | - | . | . | .
O=C(CSc1nnc(-c2cccc(S(=O)(=O)N3CCCCC3)c2)o1)c1ccc[nH]1 | - | - | - | - | - | - | . | . | .
Cc1ccc(-c2nc3nc(C)cc(N4CCN(c5cccc(C)c5)C(C)C4)n3n2)cc1 (stereo not given) | - | - | . | . | . | - | . | . | .
CCOC(=O)c1c(CSc2ccccc2)n(C)c2cc(Br)c(O)c(CN(C)C)c12 | - | - | - | - | - | - | . | . | .
CN(C)S(=O)(=O)N(CC(=O)Nc1ccc(Br)cc1F)c1ccccc1 | - | - | . | . | . | - | . | . | .
Cc1nc2ccccc2n1-c1nc(-c2ccco2)cc(C(F)(F)F)n1 | 4.6µM | ? | - | - | - | - | - | ? | 5.8µM
CCCCCCCCCCCCCCCC[N+](C)(C)CCN(Cc1ccc(OC)cc1)c1ncccn1 | 20.6µM | ? | - | - | - | - | . | . | .
COc1cc(OC)cc(C(=O)NNC(=O)c2ccccn2)c1 | 8.2µM | ? | - | - | - | ? | - | - | 7.3µM
Oc1ccc(Br)cc1C1C=C(c2ccc3c(c2)OCO3)NC(c2cccc(F)c2)N1 (stereo not given) | - | - | . | . | . | . | . | . | .
O=C(Nc1ccc(S(=O)(=O)N2CCOCC2)cc1)c1ccc(CN2CCc3ccccc3C2)cc1 | 0.82µM | ? | - | - | - | - | - | - | 1.64µM
C(=C\c1ccc2ccccc2n1)/c1ccccc1 | ? | - | - | - | - | - | - | ? | 7.3µM
O=C(NCc1ccccc1)C1=C[C@@H](c2csc3ccccc23)C[C@@H](OCc2ccc(CO)cc2)O1 | 6.51µM | ? | - | - | - | - | - | - | 18.4µM
Cc1noc(NS(=O)(=O)c2ccc(NC(=O)c3ccc(Cl)c(S(=O)(=O)N(C)c4ccccc4)c3)cc2)c1C | - | - | - | - | - | - | . | . | .
O=C(NCc1ccc(F)cc1)c1cccs1 | - | - | - | - | - | - | . | . | .
COc1ccc(Cl)cc1NC(=O)CSC1=Nc2ccccc2C2=NC(CCC(=O)NCc3ccc(F)cc3)C(=O)N12 (stereo not given) | 3.66µM | ? | . | . | . | - | - | ? | 14.6µM
CC(=O)c1ccc(NC(=O)c2ccc(NC(=O)c3ccco3)cc2)cc1 | ? | - | - | - | - | - | . | . | .
COc1ccc(C2Oc3ccccc3C(=O)N2Cc2ccccc2)cc1COc1ccc(NC(C)=O)cc1 (stereo not given) | ? | - | . | . | . | . | . | . | .
SMILES | Nrf2 inh | A549 tox-1 | TCR act | A-T KAP1 phos | CCT chaperon mod | Nrf2 ARE act | FLuc enzyme inh | A549 tox-2 | Nrf2 ARE inh
C[C@H]1CN([C@@H](C)CO)C(=O)c2cccc(NS(=O)(=O)c3ccc(F)cc3)c2O[C@H]1CN(C)Cc1ccc(Cl)c(Cl)c1 | 5.2µM | - | - | - | - | - | - | ? | 18µM
CCOc1ccccc1C(=O)NC1CC2CCCC(C1)N2Cc1nnnn1Cc1ccco1 (stereo not given) | - | - | - | - | - | - | . | . | .
CC(C)CCNC(=O)c1cc(-c2ccco2)nc2ccccc12 | - | - | - | - | - | ? | . | . | .
CCc1ccccc1-n1nnc(-c2nsc(NC(=O)c3ccc(C)c(C)c3)n2)c1C | 8.2µM | - | . | . | . | - | - | - | 20.6µM
O=C(Nc1ccc(S(=O)(=O)N2CCCC2)cc1)c1ccc(CN2CCc3ccccc3C2)cc1 | 1.46µM | - | - | - | - | - | - | - | 1.64µM
CCOc1ccc(-c2nnc(SCC(=O)Nc3cc(C)on3)o2)cc1 | 15µM | - | - | - | - | - | . | . | .
O=c1c(Cl)c(Nc2cccc(Cl)c2)cnn1-c1nc2ccccc2s1 | ? | - | - | - | - | - | . | . | .
Cc1noc(C)c1CSCC(=O)Nc1nc(-c2ccc(F)c(F)c2)cs1 | 9.2µM | ? | - | - | - | - | - | - | 13µM
Cc1ccc(OCC(=O)Nc2ccc3c(c2)nc(CCN2CCN(c4ccccn4)CC2)n3C)cc1 | . | . | . | . | - | - | . | . | .
O=S1(=O)N=C(Oc2cccc(-c3ccccc3)c2)c2ccccc21 | - | - | . | . | . | . | . | . | .
CN(C#N)c1nc(N2CCOCC2)nc(N2CCOCC2)n1 | ? | - | - | . | - | - | . | . | .
O=S(=O)(NC1CCc2ccccc21)c1ccc(S(=O)(=O)N2CCCC2)cc1 (stereo not given) | 4.1µM | - | . | - | - | - | - | - | ?
Cc1cc(C)cc(NC(=O)Cn2c(=O)n(C(C)C)c(=O)c3oc4ccccc4c32)c1 | - | - | . | . | . | - | . | . | .
CCCCOCCCNc1ncnc2c1[nH]c1ccccc12 | 9.2µM | - | - | - | - | - | - | - | 11.6µM
Cc1cc(N2CCC(C)CC2)nc2ccc(NC(=O)Cc3ccccc3Br)cc12 | -[9.27 µM] | - | . | . | . | - | . | . | .
Cc1ccccc1C(=O)N1CCc2cc(-c3nc(NC(=O)Cc4ccc5c(c4)OCO5)sc3C)ccc21 | 4.6µM | - | - | . | - | - | - | - | 5.8µM
N#Cc1ccc(S(=O)(=O)NC2CCCCNC2=O)cc1 (stereo not given) | - | - | - | - | - | - | . | . | .
O=C(CSc1ncnc2[nH]ncc12)Nc1cccc(Oc2ccccc2)c1 | ? | - | - | - | - | - | . | . | .

Source: PubChem (National Center for Advancing Translational Sciences (NCATS))
